# Test results as given in the supplement of paper PMC6555819.
# Columns and labels:
# Assay in all cases: PBM binding z-score (relative to random genomic background probes); higher = stronger binding; sequences stand for … in GC…GCGATTGACAGCGTAGAATGAAGG
# [1] = test system: RARb homodimer (NR concentration 270 nM)
# Method in brief: (§1)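 Custom Agilent 4×180K protein-binding microarrays carried double-stranded probes, each with a 34-nt variable region. These regions held direct-repeat seeds, single-nucleotide variants, half-site ablations and random human genomic background sequences. Ligand-free nuclear receptor dimers were incubated on the arrays for 1 h, antibodies against each partner (one per run) detected binding, and scanned fluorescence was regression-normalized. Binding z-scores take the random background probes as reference.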
# [2] = test system: RARg:RXRa (NR concentration 270 nM, RXRa partner concentration 90 nM)
# Method in brief: as §1
# [3] = test system: RARg homodimer (NR concentration 270 nM)
# Method in brief: as §1
# [4] = test system: RXRa DBDmut IVT, anti-RXR (DBD mutation: RXRa K156A/R161A, NR concentration 90 nM)
# Method in brief: as §1
# [5] = test system: RXRa homodimer (NR concentration 180 nM)
# Method in brief: as §1
# [6] = test system: THRa:RXRa (NR concentration 90 nM, RXRa partner concentration 90 nM)
# Method in brief: as §1
# [7] = test system: THRa homodimer (NR concentration 90 nM)
# Method in brief: as §1
# [8] = test system: VDR homodimer (NR concentration 270 nM)
# Method in brief: as §1
Sequence,PBM binding z-score [1],PBM binding z-score [2],PBM binding z-score [3],PBM binding z-score [4],PBM binding z-score [5],PBM binding z-score [6],PBM binding z-score [7],PBM binding z-score [8]
AGAATGAGGTTATACGTAGATCAGAGAAGAAAGT,0.491,1.83,1.42,1.87,2.05,2.25,0.546,0.887
GATACAGGGTCAGCGAGAGGCCAGAGTATGGAAA,3.12,6.57,4.48,1.31,4.6,3.3,0.369,0.864
ACAGACAGGTGATGAAGGTTACTCAGGCTATCAT,1.16,0.777,0.687,0.104,0.748,0.904,0.139,0.291
GCAGACAGGTGAAACGCAGGTAACTGAGGGTGGC,0.0628,0.86,0.142,-0.51,0.568,1.06,-0.377,-0.727
CAGCCTAGGTTAGGGCCAGTATAGGAGGAACGTT,0.216,0.0888,0.349,-0.851,0.0782,-0.0554,-0.75,-0.636
ATCGAAAGGTCGACGATGTGAGTATACACCGTTT,2.66,3.8,3.82,1.13,4.27,1.91,-0.483,0.438
GTACCAAGGTCAATAGGTCGTTGATGAGTAGGCG,4.86,6.58,5.59,2.86,5.66,3.68,1.77,2.55
TGGAGTAGGTTAGTCGGGGCATTCAGCCAACATA,1.41,0.219,0.355,-0.608,0.023,1.48,0.985,1.24
ACTTACGGGTCAATGAGGTTATAGCACGCGTATA,3.59,5.05,4.75,2.58,6.03,4.16,1.57,3.35
CCTCCTGGGCCAAGGTCATTGATCAGTCAAAGCA,3.38,3.6,3.13,0.822,3.1,3.43,2.34,3.08
ACAGACAGGTGATGAAGGTATCTCAGGCTATCAT,0.276,0.119,0.27,-0.321,0.203,0.741,-0.068,-0.586
TCTCGGAGGACGCGAAGGTCAGAGCTTTCCAGAG,3.03,2.26,2.1,0.401,1.67,1.84,0.0235,0.488
TCTTGTAGATCACAGGTTAAGAAAGCCGAAGCCT,0.0208,0.222,0.135,0.557,0.811,0.341,-0.442,-0.219
GTACCAAGGTGAATAGGTCGGTGATGAGTAGGCG,1.58,1.83,1.21,-0.398,1.14,1.57,0.522,0.177
ACAGACAGGTGTTGAAGGTAACTCAGGCTATCAT,-0.0362,-0.0194,0.114,-0.19,0.0702,0.786,0.073,-0.587
GGAGCGAGGGCAAAGTTGATAGCATCTGTCGACG,0.881,1.71,1.34,2.06,1.7,0.838,-0.34,0.99
ACTTACGGGTCAACGTGGTTATAGCACGCGTATA,3.03,5.25,5.16,2.08,6.28,2.64,0.124,1.18
CGAACGAGGGCATGAGTTGATGGCAAATGCCGAT,0.659,1.25,1.6,2.05,0.973,1.08,-0.389,1.31
TGGCCTAGGTCAGATCGGGCCAGTATACGCTATA,1.79,2.62,4.12,-0.787,1.19,3.53,-0.553,-0.622
CGTCCAAGGTCAAAGGTCAGTGCAGAGATGACGG,5.5,8.65,8.11,4.2,10,4.76,3.26,4.12
TGACCAAGGTGAAGGTCGTTGATCCCTCTGTAGA,1.87,1.64,1.25,-0.322,1.84,2.37,0.58,0.744
CGTCCAAGGTCAATCCTAGGTCAGTGAAAGCATT,5.21,7.69,6.57,3.57,5.38,4.72,3.63,3.06
TCTAGTAGGTTAGTCGGGGCATTCAGCCAACATA,1.04,0.36,0.358,1.33,0.381,1.4,0.765,1.14
CGTCCATGGTCAGCAGGTCAGTGAAAGCGACGTG,2.46,1.81,2.05,-0.144,0.937,0.887,-0.0849,-0.456
ATAGAAAGGTCGTGAGGTGAGTATACAGAAAGGC,3.32,4.4,4.01,1.32,5.4,3.48,1.99,1.31
TCGAGTAGGTTAGGTGCATTCAGAATGGCGTCGA,0.197,-0.25,-0.0841,1.04,0.1,-0.142,-0.111,1.47
CCTACTGGTCCAAAAAGGTCATTGATGCCGATAA,4.58,4.42,4.17,1.56,4.74,3.35,1.18,3.81
CCTCGGAGGACAACGGGAGGTCAGAGCTGCCAGA,3.43,3.93,3.4,-0.419,1.76,3.04,1.32,1.08
